Compound activity (PubChem BioAssay)
Pf growth 48h – Primary qHTS for delayed death inhibitors of the malarial parasite plastid, 48 hour incubation | AID 504832, 2011 | Potency, µM (titrated, usually from 28.7 µM), inactives show top-dose activity change, negative = inhibition, actives largely listed as inhibitors | 310,000 tested, 5.9% active | P. falciparum luciferase growth in erythrocytes, 48 h
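First compound was added to culture medium, then infected red cells at 0.1% parasitemia and 2% hematocrit (final). After incubation at 37 C under 5% CO2, luciferase detection reagent was dispensed and light output recorded.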
AmpC detergent – qHTS Inhibitors of AmpC Beta-Lactamase (assay with detergent); Potency, µM (series often up to 114 µM), for the others: top-dose activity change, negative = inhibition, most hits filed as inhibitors; AmpC hydrolysis of nitrocefin, absorbance 480 nm, 0.01% Triton; P00811; AID 485294, 2010; 370,000 tested, 0.041% active;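 further: 0% = no-compound wells and -100% = no-enzyme wells; nearly all actives have a fitted effect of over 25% in size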
Target sequence (P00811 whole entry, looked up): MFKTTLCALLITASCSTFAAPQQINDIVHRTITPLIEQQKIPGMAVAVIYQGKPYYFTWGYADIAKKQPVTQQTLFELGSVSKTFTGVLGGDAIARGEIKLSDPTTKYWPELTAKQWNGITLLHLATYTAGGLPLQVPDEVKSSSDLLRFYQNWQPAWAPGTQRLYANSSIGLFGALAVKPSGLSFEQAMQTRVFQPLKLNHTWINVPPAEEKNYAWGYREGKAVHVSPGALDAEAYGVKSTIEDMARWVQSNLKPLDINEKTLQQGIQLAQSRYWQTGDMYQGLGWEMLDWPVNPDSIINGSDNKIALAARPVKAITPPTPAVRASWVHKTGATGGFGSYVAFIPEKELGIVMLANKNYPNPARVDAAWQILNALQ
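20 mM phosphate pH 7.0 + 0.01% (detergent screen) or 0.0001% Triton X-100; 5.3 nM AmpC reagent; cpd preinc 15 min RT; nitrocefin (800 uM stock) to start; A480 q20 s × 4 min; Activity was normalised to no-enzyme and no-compound control wells.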
AmpC inh no detg – qHTS Inhibitors of AmpC Beta-Lactamase (assay without detergent). AmpC nitrocefin hydrolysis, absorbance 480 nm, 0.0001% Triton. Potency, µM (doses to about 57.1 µM), for inactives: at the top dose activity change, negative = inhibition, usual class: inhibitors. 330,000 tested, 0.52% active. AID 485341, 2010;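 further: plate controls were no compound for no effect and no enzyme for full effect; nearly all actives have a fitted effect of over 20% in size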
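20 mM phosphate pH 7.0 + 0.01% (detergent screen) or 0.0001% Triton X-100; 5.3 nM AmpC reagent; cpd preinc 15 min RT; nitrocefin (800 uM stock) to start; A480 q20 s × 4 min; Activity was normalised to no-enzyme and no-compound control wells.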
AMA1-RON2 inh – qHTS for Inhibitors of AMA1-RON; Towards Development of Antimalarial Drug Lead: Primary Screen; Plasmodium falciparum AMA1 (3D7) - RON2 peptide interaction; AlphaScreen AMA1-biotinylated RON2 peptide binding; Potency, µM (series often up to 58.2 µM), inactives show at the top dose activity change, negative = inhibition, hits mostly inhibitors; 360,000 tested, 0.2% active;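 further: 0% = vehicle wells and -100% = peptide control; nearly all actives have a fitted effect of over 45% in size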
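AMA1 (3D7) with his tag at 25 nM final met compounds first, then biotinylated RON2 peptide at 25 nM; detection used donor plus acceptor beads, 10 µg/mL apiece, read by AlphaScreen after 30 min at room temperature.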
Pf growth 96h – Primary qHTS for delayed death inhibitors of the malarial parasite plastid, 96 hour incubation. P. falciparum luciferase reporter growth, 96 h. Potency, µM (titrated, usually from 28.7 µM), without a hit: at the highest dose activity change, negative = inhibition, most hits filed as inhibitors. 320,000 tested, 6.9% active. AID 504834, 2011
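Infected RBCs, 2% Hct / 0.05% parasitemia final; luciferase-reporter P. falciparum; cpd 96 h, 37 C, 5% CO2; luciferase detection reagent; luminescence.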
HCV inhibitor – qHTS Assay for Inhibitors of Hepatitis C Virus (HCV). Huh7.5.1 HCVcc-Cre infection, luciferase reporter, 44 h. Potency, µM (titrated, usually from 41.8 µM), inactives show top-dose activity change, negative = inhibition, hits mostly inhibitors. 340,000 tested, 3.4% active. AID 651820, 2012
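Luciferase read-out (15 sec integration) after a 15 min room-temperature substrate step quantifies HCVcc-Cre infection. Cells, 1,000 per well, had compound added 4 h post-plating, then virus at ~0.5 moi, and were cultured 44 h.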
* hit, by the source's call; ? = inconclusive; / = not tested or not shown; [ ] = another dose, or the depositor's remark. An excerpt weighted towards active compounds, which were near 11% of everything screened. The call rests on the fitted dose curve; in most records, active means well fitted curve in the direction sought with a large enough effect; inconclusive means small, poorly fitted or top-dose-only effect, or another doubt; inactive means no such curve, though single readings can be large; an effect the other way counts as inactive or inconclusive. Unless noted, on the % scale 0 is the no-effect control and ±100 the full control effect; potency means the concentration at half of the fitted maximal effect.

SMILES | Pf growth 48h | AmpC detergent | AmpC inh no detg | AMA1-RON2 inh | Pf growth 96h | HCV inhibitor
CCc1cccc2c1Sc1ccccc1CC2N1CCNCC1 (stereo unspecified) | / | / | / | -6% | / | ?
CCC1Oc2ccc(Cl)cc2N(CC(=O)NCCc2ccc(Cl)cc2)C1=O (stereo unspecified) | / | 2% | / | / | / | /
COc1ccc(-c2cc(C)no2)cc1S(=O)(=O)N1CCCN(Cc2ccccc2Cl)C1 | ? | 3% | 52% | -4% | 12µM* | ?
CC(CNC(=O)c1cc2cc(S(=O)(=O)N3CCCCC3)ccc2n1C)c1ccccc1 (stereo unspecified) | / | -5% | / | / | / | /
Cc1ccc(NC(=O)Cn2nnc(C(=O)NCc3ccc4c(c3)OCO4)c2N)cc1 | 0% | 0% | -23% | 7% | 32% | 10%
COc1ccc(-n2nc(C(=O)NCC(=O)NC(C)C)c3ccccc3c2=O)c(OC)c1 | 15% | -1% | 2% | 0% | 20% | 18%
CC(=O)Nc1cccc(NC(=O)C(=O)NCC(c2ccco2)N2CCc3ccccc3C2)c1 (stereo unspecified) | 12µM* | ? | 20% | 0% | ? | ?
Cc1nn2c(=O)cc(COC(=O)c3ccc(NC(=O)c4ccc(C(C)(C)C)cc4)cc3)nc2s1 | / | -1% | / | / | / | /
CCn1cc(C2=NCCO2)c2ccccc21 | / | 1% | -13% | -1% | 11% | ?
Cc1cccc(C(=O)n2nc(-c3cccnc3)nc2NCc2ccccc2)c1 | / | -6% | / | / | / | /
O=C1c2ccccc2-c2nnc(-c3ccccc3)cc21 | 2.6µM* | -2% | -30% | -7% | ? | 19%
COc1ccccc1C(=O)N(c1ccc(C)cc1)S(=O)(=O)c1ccc(Cl)cc1 | / | 20% | / | / | / | /
Cc1ccccc1-c1noc(CSc2nnc(Cc3ccccc3)n2-c2ccc(F)cc2)n1 | / | 4% | / | / | / | /
Cc1ccccc1Nc1cc(C(=O)NCCCN2CCN(c3cccc(Cl)c3)CC2)c2ccccc2n1 | / | 0% | / | / | / | /
O=C(Nc1ccccc1C(F)(F)F)N1CCC2(CC1)Oc1ccccc1C(=O)N2Cc1ccccc1F | / | 7% | / | / | / | /
Cn1c(SCC(=O)N2CCCc3ccccc32)nnc1-c1ccccc1 | ? | 0% | 5% | 1% | ? | 22%
Cc1ccc(-c2cc(C(=O)N(Cc3ccc(C(C)(C)C)cc3)Cc3ccco3)no2)cc1 | / | 12% | / | / | / | /
CC(C)(C)c1ccc(C(=O)OCC(=O)Nc2sc3c(c2C#N)CCC3)cc1 | 7% | -13% | -23% | -8% | ? | 2%
Cc1ccc(NC(=S)Nc2cccc3cnccc23)c(C)c1 | -8% | 1% | -24% | 10% | 1% | ?
COc1ccc(-c2noc(-c3cccc(Cl)c3)n2)cc1OC | 76% | ? | -29% | -8%[2.32 µM] | -5% | -19%[0.335 µM]
CN(Cc1ccc(Cl)cc1)C(=O)CNC(=O)C12CC3CC(CC(C3)C1)C2 | 9.3µM* | 5% | 81% | -8% | 10µM* | -8%
Cn1cc(C(=O)N2CCCC(Nc3ccc(F)cc3)C2)c2ccccc21 (stereo unspecified) | -4% | -4% | 143% | -6% | -8% | -20%
Cc1nn(C)c(Cl)c1NC(=O)OCc1ccc(Cl)cc1Cl | 8% | -2% | 17% | -1% | 28% | 10µM*
Cc1ccccc1N1C(=O)C(Oc2ccc(Cl)cc2)C1CNC(C)(C)C (stereo unspecified) | 12µM* | ? | -10% | 7% | 47% | 4%
Cc1cccc(N2CCN(C(=O)Cn3nc(C)n4cccc4c3=O)CC2C)c1 (stereo unspecified) | 14% | -6% | -7% | 0% | 43% | -4%
SMILES | Pf growth 48h | AmpC detergent | AmpC inh no detg | AMA1-RON2 inh | Pf growth 96h | HCV inhibitor
COc1ccc(C2C(C#N)=C(N)N(c3ccccc3)C3=C2C(=O)CCC3)cc1Cn1cc([N+](=O)[O-])cn1 (stereo unspecified) | 8.3µM* | ? | -10% | 9% | 15µM* | ?
Cc1oc2cc3oc(=O)c(CCC(=O)NCCCn4ccnc4)c(C)c3cc2c1C | 1% | -15% | 137% | -5% | ? | ?
Cc1c(CCC(=O)NCCCn2ccnc2)c(=O)oc2cc3oc4c(c3cc12)CCCC4 | 10µM* | -9% | 300% | 4% | ? | ?
COc1ccc(CNC(=O)CN2C(=O)CSc3ccc(S(=O)(=O)N4CCC(C)CC4)cc32)cc1 | / | -1% | / | / | / | /
COc1ccccc1NC(=O)Cn1c(SCC(=O)N(C)c2ccccc2)nc2ccccc21 | / | 2% | / | / | / | /
COc1ccc(CN2CCC(N3CC(C)OC(C)C3)CC2)c(OC)c1OC (stereo unspecified) | 3% | ? | -11% | 13µM* | -11% | -4%
CN(C(=O)COC(=O)/C=C/c1cccc([N+](=O)[O-])c1)C1CCS(=O)(=O)C1 (stereo unspecified) | -1% | 3% | 3% | -2% | -6% | -6%
COc1ccccc1N1CCN(C(=O)CSc2ncnc3scc(-c4ccccc4)c23)CC1 | -24% | -6% | 96% | -3% | 0% | ?
Cc1ccc(N(CC(=O)NCCc2ccc(Cl)cc2)S(=O)(=O)c2c(C)noc2C)cc1 | -5% | -1% | 84% | 24% | 2.3µM* | -8%
CCOc1ccccc1NC(=O)c1c(NC(=O)COc2ccccc2)sc2c1CCCCC2 | / | 12% | / | / | / | /
COc1cccc(Nc2nc(-c3sc(NC(=O)c4ccco4)nc3C)cs2)c1 | ? | -1% | -29% | 17% | 13µM* | ?
COc1cc(OC)c(C(=O)NCc2nc(-c3ccccc3)no2)cc1OC | / | -3% | / | / | / | /
COc1ccccc1N1CCN(C(=O)c2ccccc2NC(=O)C2CCCCC2C(=O)O)CC1 (stereo unspecified) | 15% | 0% | -13% | -6% | 7.4µM* | -1%
CCCn1cnc2c(N)c(C)c(C)cc21 | 11% | 6% | 0.32µM* | -7% | -14% | -12%
Cc1ccc(Nc2nc(N)nc(CCl)n2)c(C)c1 | ? | -3% | -12% | 23% | -13% | 0.5µM*
COc1ccccc1CNC(=O)C(CCSC)NS(=O)(=O)c1ccc2c(c1)oc(=O)n2C (stereo unspecified) | -3% | -11% | -2% | -1% | 2.1µM* | -7%
CCC1CCc2c(sc3nc(SCC(=O)NCc4ccco4)n(-c4ccccc4)c(=O)c23)C1 (stereo unspecified) | 12µM* | -2% | -17% | -3% | -28% | -1%
CCCN(CCC)C(=O)Cn1c(=O)n(-c2cccc(C(F)(F)F)c2)c(=O)c2c(C)c(C)sc21 | / | 20% | / | / | / | /
CCCCCCOc1ccc(/C(C)=N/NC2=NCCN2)cc1[N+](=O)[O-] | ? | 3% | -10% | -4% | 28% | 32µM*
